IL1B secr inh – inhibitors of inflammasome signaling (IL-1 beta secretion); THP-1 LPS/ATP IL-1B secretion, AlphaLISA, 16 h; hits give low values; activity change, % at 57.5 µM; hit rate 4.7% among 360,000; AID 743279; in the data active = activity change below about -50%; inconclusive = mostly about -30% to -49%
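THP-1 cells pretreated 1 hr with compounds (up to 57.5 uM final), then stimulated with LPS (250 ng/mL final) plus ATP (1.25 mM final); secreted IL-1B measured by AlphaLISA after 16 hr, decreased signal indicating inhibition.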
HT1080-NT tox – kills 2HG-producing HT-1080-NT fibrosarcoma cells. HT-1080-NT fibrosarcoma viability, CellTiter-Glo ATP luminescence, 48 h. Potency, µM (doses to about 46.1 µM), for the others: at the highest dose activity, negative = less viability, most hits filed as cytotoxic. hit rate 1.6% among 360,000. AID 686970;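 note: NT is the 2HG producing partner of a matched IDH1 knockdown line; potency is the fitted concentration of half-maximal effect; 0% = DMSO-treated cells and -100% = media-only wells without cells; nearly all actives have a fitted effect of over 55% in size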
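Viability by CellTiter-Glo luminescence after 48 h compound exposure at 37C of HT-1080-NT cells (750/well, RPMI, 5% FBS). % activity scaled between DMSO wells and medium-only wells, then curve-fitted and categorized by curve class.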
TDP1 cell CPT – growth inhibition of DT40 Tdp1-/-;hTDP1 cells with camptothecin (screen for TDP1 inhibitors); chicken DT40 Tdp1-/-;hTDP1 cells + 20 nM CPT, ATP luminescence, 48 h; Potency, µM (highest dose often 46.2 µM), inactives show at the top dose activity change, negative = growth inhibition, most hits filed as inhibitors; hit rate 12% among 420,000; note: potency is the fitted concentration of half-maximal effect; nearly all actives have a fitted effect of over 55% in size
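Cell growth measured by CellTiter-Glo luminescence after a minimum 48 h, 37 C compound exposure with 20 nM CPT in Tdp1-knockout DT40 cells stably expressing hTDP1, seeded 400/well; qHTS titration format.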
HT1080 IDH1KD tx – HT-1080 IDH1 knockdown cell toxicity (counter line). HT-1080 IDH1 knockdown viability, ATP luminescence, 48 h. Potency, µM (highest dose often 46.1 µM), for the others: at the highest dose activity, negative = toxicity, hits mostly cytotoxic. hit rate 2% among 360,000. AID 686971;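 note: potency is the fitted concentration of half-maximal effect; 0% = DMSO wells and -100% = cell-free medium wells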
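Cytotoxicity counter-line: IDH1KD HT-1080, 48 h, CellTiter-Glo. Curves classed by r2, magnitude and activity.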
TDP1 cell noCPT – qHTS for Inhibitors of human tyrosyl-DNA phosphodiesterase 1 (TDP1): qHTS in cells in absence of CPT; DT40 Tdp1-/- hTDP1 cells, no CPT, ATP luminescence, 48 h; Potency, µM (highest dose often 46.2 µM), for the others: top-dose activity change, negative = growth inhibition, hits mostly inhibitors; hit rate 15% among 420,000; note: potency is the fitted concentration of half-maximal effect; nearly all actives have a fitted effect of over 55% in size
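DT40 Tdp1-/-;hTDP1 cells, no CPT (DMSO vehicle only), 400 cells/well; compounds pin-transferred; ≥48 hr, 37 °C; CellTiter-Glo 30 min RT dark, luminescence read.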
12-LOX inh – ALOX12 (human) lipoxygenase inhibition; P18054; purified 12hLO, xylenol orange hydroperoxide absorbance; Potency, µM (top dose mostly 108 µM), for the others: at the highest dose activity change, negative = inhibition, actives largely listed as inhibitors; hit rate 1.1% among 580,000; note: potency is the fitted concentration of half-maximal effect
Target sequence (P18054 whole entry, looked up): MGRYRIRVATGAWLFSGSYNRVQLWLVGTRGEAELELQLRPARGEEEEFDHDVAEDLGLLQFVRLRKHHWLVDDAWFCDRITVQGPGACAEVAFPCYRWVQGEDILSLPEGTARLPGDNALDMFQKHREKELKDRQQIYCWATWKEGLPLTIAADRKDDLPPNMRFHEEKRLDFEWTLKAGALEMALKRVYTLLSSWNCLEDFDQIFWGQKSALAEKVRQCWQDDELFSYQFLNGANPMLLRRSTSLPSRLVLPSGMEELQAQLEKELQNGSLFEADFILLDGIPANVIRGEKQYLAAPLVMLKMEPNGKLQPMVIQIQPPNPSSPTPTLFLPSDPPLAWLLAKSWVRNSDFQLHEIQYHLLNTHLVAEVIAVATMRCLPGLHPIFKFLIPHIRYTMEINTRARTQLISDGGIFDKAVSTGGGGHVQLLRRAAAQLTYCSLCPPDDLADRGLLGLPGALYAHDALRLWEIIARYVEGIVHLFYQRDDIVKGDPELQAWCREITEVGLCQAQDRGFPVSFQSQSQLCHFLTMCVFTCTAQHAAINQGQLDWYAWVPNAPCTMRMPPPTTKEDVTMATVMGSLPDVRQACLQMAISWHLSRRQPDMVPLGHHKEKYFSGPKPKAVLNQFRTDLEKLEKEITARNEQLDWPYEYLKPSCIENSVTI
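Hydroperoxide product was detected by ferrous iron/xylenol orange as the 573 to 405 nm absorbance ratio. Arachidonic acid at 40 uM (final) was turned over for 30 min at room temperature by 150 nM human 12hLO, pH 7.0 Hepes buffer, after 15 min compound preincubation.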
The depositor's hits bear a star; [ ] = dose if it differs, or a comment. The entries come from a sample that favours hits as a whole. Unless noted, calls come from the whole dose curve; as a rule, active = well fitted curve in the direction sought with a large enough effect; inconclusive = small, poorly fitted or top-dose-only effect, or another doubt; inactive = no such curve, though single readings can be large; an effect the other way counts as inactive or inconclusive. Unless noted, % is set by controls: 0 for no effect and ±100 for the full control effect.

CC1=CC2=NC(=O)/C(=C\c3cccn3CCOc3ccc(C)c(C)c3)C(=N)N2O1 was read as IL1B secr inh -60*, HT1080-NT tox -11%, TDP1 cell CPT inconclusive, HT1080 IDH1KD tx -5%, TDP1 cell noCPT inconclusive and 12-LOX inh 6%.
CCCCNC(=O)C(Sc1ccccc1)c1ccccc1 (configuration not stated) was read as IL1B secr inh -5, HT1080-NT tox 4%, TDP1 cell CPT -18%, HT1080 IDH1KD tx 2%, TDP1 cell noCPT -4% and 12-LOX inh -10%.
For COc1ccc(C(CNC(=O)c2ccc(-c3ccccc3Cl)o2)N2CCCC2)cc1 (configuration not stated) the results were IL1B secr inh -11, HT1080-NT tox inconclusive, TDP1 cell CPT 5.2µM*, HT1080 IDH1KD tx inconclusive, TDP1 cell noCPT 4.1µM* and 12-LOX inh inconclusive.
For CCOc1ccccc1NC(=O)C1CCCN1S(=O)(=O)c1ccccc1C(F)(F)F (configuration not stated) the results were IL1B secr inh 13, HT1080-NT tox 1%, TDP1 cell CPT 21µM*, HT1080 IDH1KD tx 4%, TDP1 cell noCPT 21µM* and 12-LOX inh 7%.
For COc1ccc(N2CCN(C(=O)CNC(=O)Cc3ccc(Cl)cc3)CC2)cc1 the results were IL1B secr inh 0, HT1080-NT tox inconclusive, TDP1 cell CPT 5.2µM*, HT1080 IDH1KD tx 21µM*, TDP1 cell noCPT 5.8µM* and 12-LOX inh 32µM*.
Cc1cc(C)n(CCC(=O)N2CCC(c3noc(C4CC4)n3)C2)n1 (configuration not stated) was read as 12-LOX inh 26%.
Screening O=S(=O)(c1cccc(F)c1)N1CCc2sccc2C1c1ccc(OC(F)(F)F)cc1 (configuration not stated) returned IL1B secr inh 7, HT1080-NT tox inconclusive, TDP1 cell CPT inconclusive, HT1080 IDH1KD tx -23%, TDP1 cell noCPT 15µM* and 12-LOX inh 180%.
Screening Cc1ccc(CNC(=O)CC2C=CCC2)s1 (configuration not stated) returned 12-LOX inh 0%.
Screening Cn1c2ccccc2c(=O)c2cc(C#Cc3cccc(N)c3)ccc21 returned IL1B secr inh -2, HT1080-NT tox -24%, TDP1 cell CPT inconclusive, HT1080 IDH1KD tx -22% and TDP1 cell noCPT inconclusive.
CC(=O)Nc1ccc(CN2CC[C@H](c3nnc(C)o3)C2)cc1 was read as 12-LOX inh 45%[176 µM].
`COc1ccccc1C(=O)NCCC(=O)NC(C)c1ccc(-n2ccnc2)cc1` (configuration not stated) gave IL1B secr inh 8, HT1080-NT tox 2%, TDP1 cell CPT -4%, HT1080 IDH1KD tx 2%, TDP1 cell noCPT -16% and 12-LOX inh 5%.
`Cc1cccc(C)c1N=CN1c2ccccc2-n2cccc2C1c1ccc([N+](=O)[O-])cc1` (configuration not stated) gave 12-LOX inh 0%.
O=C(Nc1cccc(Cl)c1)c1ccc2sc([C@H]3C[C@H](O)[C@@H](CO)O3)nc2c1 was read as IL1B secr inh 2, HT1080-NT tox -13%, TDP1 cell CPT 26µM*, HT1080 IDH1KD tx inconclusive, TDP1 cell noCPT 23µM* and 12-LOX inh 3%.
`COc1ccc(-c2cc3ccccc3oc2=O)cc1NC(=S)NC(=O)c1ccc2c(c1)OCCO2` gave IL1B secr inh -15, HT1080-NT tox 8%, TDP1 cell CPT 12µM*, HT1080 IDH1KD tx -4%, TDP1 cell noCPT 9.2µM* and 12-LOX inh -14%.
Screening Cc1ccc2occ(-c3cc(-c4ccccc4)nc4c3COc3ccccc3-4)c(=O)c2c1 returned TDP1 cell CPT -28%, TDP1 cell noCPT inconclusive and 12-LOX inh -11%.
For COc1cc(OC)cc(C(=O)N2CCC3(CC2)N=C(c2ccc(C)cc2)NO3)c1 the results were 12-LOX inh 0%.
Screening COc1ccc(NC(=O)c2ccc(NC(=O)CN3CCN(c4ccccc4OC)CC3)cc2)cc1 returned IL1B secr inh 68, HT1080-NT tox inconclusive, TDP1 cell CPT inconclusive, HT1080 IDH1KD tx inconclusive, TDP1 cell noCPT 18µM* and 12-LOX inh -20%.
Nc1nccnc1C(=O)NCC1(c2ccccc2)CCC1 was read as 12-LOX inh 17%.
`COC(=O)[C@@]1(Sc2ccc(C)cc2)CC(=O)N[C@@H]1c1ccc(C(F)(F)F)cc1` gave IL1B secr inh inconclusive, HT1080-NT tox -17%, TDP1 cell CPT 15µM*, HT1080 IDH1KD tx -18%, TDP1 cell noCPT 21µM* and 12-LOX inh -78%.
Screening COc1ccc(-n2ncc3c(SCC(=O)N4CCN(c5ccccc5OC)CC4)ncnc32)cc1 returned IL1B secr inh 39, HT1080-NT tox -3%, TDP1 cell CPT inconclusive, HT1080 IDH1KD tx -1%, TDP1 cell noCPT 21µM* and 12-LOX inh 36%.
`OC(COC(c1ccc(Cl)cc1)c1ccc(Cl)cc1)CN1CCCC1` (configuration not stated) gave IL1B secr inh -51*, HT1080-NT tox -6%, TDP1 cell CPT inconclusive, HT1080 IDH1KD tx -8%, TDP1 cell noCPT -20% and 12-LOX inh -9%.

Source: PubChem (National Center for Advancing Translational Sciences (NCATS))
